This note sets out measurements from PubChem BioAssay (NCI).

This is part of a sample that, as a whole, favours compounds with a hit. Of some 83,000 tested, about 20% had one in any assay.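 In brief: 96-well plates, 48 h treatment, single concentration, percent growth endpoint.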 A number with no mark means an inactive call. Active and inactive are the calls of the source. Rule for the calls: active = growth percent below 10; inactive = the rest.

Test systems include T-47D breast; BT-549 breast; MDA-MB-435 melanoma; SW-620 colon; MCF7 breast; HCT-116 colon; HCC-2998 colon; KM12 colon.
Common to all, as to assay: NCI-60 one-dose screen, 48 h (100 = growth as untreated, 0 = no growth, -100 = all killed)
Holding throughout (conditions): 10 µM unless noted

Turning to `Cc1ccc(C=C2C(=O)NC(=O)NC2=O)cc1`, the growth with T-47D breast is 113%; with BT-549 breast, 104%; in the experiment with MDA-MB-435 melanoma, 109%; in the experiment with SW-620 colon, 109%; in the experiment with MCF7 breast, 98.8%; with HCT-116 colon, 108%. For the same compound, the figures for the growth in the experiment on HCC-2998 colon and in the experiment on KM12 colon were 112% and 108%, respectively.
As to `CN1CCN(Cc2ccc(NC(=O)c3cncc(C#Cc4cnc(N)c5ncccc45)c3)cc2C(F)(F)F)CC1`, the growth is 35.9% in the experiment on T-47D breast; 34.1% with BT-549 breast; -64.7% (active) in the experiment with MDA-MB-435 melanoma; -16.9% (active) in the experiment with SW-620 colon; -74.2% (active) with MCF7 breast; -63.8% (active) in the experiment on HCT-116 colon. For the same compound, the results for the growth with HCC-2998 colon and in the experiment with KM12 colon were 16.3% and 5.04% (active), respectively.
Consider `Fc1cccc(-c2ccc3c(c2)C2(CCNCC2)CN3)c1`, for which the growth with T-47D breast is 78.9%; with BT-549 breast it was 93.1%; with MDA-MB-435 melanoma, 108%; with SW-620 colon, 106%; in the experiment with MCF7 breast, 92.5%; with HCT-116 colon, 94.3%. Besides, the figures for the growth in the experiment with HCC-2998 colon and with KM12 colon were 99.4% and 102%, respectively.
For the compound `CC1=CCC(OC(=O)C(C)(C)CC(O)(C(C)O)C(O)C2(C)C=CC(Cc3ccc(C(C)C)cc3)(C(C)C)CC2)(C(C)C)CC1` (stereo not given), the growth in the experiment with T-47D breast was 98.9%; in the experiment on BT-549 breast, 109%; in the experiment with MDA-MB-435 melanoma, 94.1%; in the experiment on SW-620 colon, 92.6%; in the experiment on MCF7 breast, 102%; with HCT-116 colon it was 93.7%. Also, the growth in the experiment with HCC-2998 colon is 103%; in the experiment on KM12 colon, 105%.
Consider `Nc1nc(N)c2c(n1)NC(c1ccc(Cl)cc1)C1CCc3ccccc3C1=N2` (stereo not given), for which the growth was 52.6% in the experiment on T-47D breast; 83.2% with BT-549 breast; 44.2% in the experiment on MDA-MB-435 melanoma; 63.8% with SW-620 colon; 24.8% with MCF7 breast; 31.8% in the experiment with HCT-116 colon. In addition, the growth with HCC-2998 colon is 75.6%; in the experiment on KM12 colon, 55.4%.
On to `CSC1=Nc2c(c(C)c(-c3ccccc3)n2CCCC(=O)O)C2=NC(=O)C[C@H](C)N12`, for which the growth in the experiment with T-47D breast was 113%; with BT-549 breast, 105%; in the experiment with MDA-MB-435 melanoma it was 102%; with SW-620 colon, 102%; in the experiment with MCF7 breast, 88.8%; in the experiment on HCT-116 colon it was 101%. Besides, the figures for the growth in the experiment with HCC-2998 colon and with KM12 colon were 104% and 97.1%, respectively.
Turning to `O=C(CI)NC(=O)NC(=O)NCc1ccccc1`, the growth in the experiment on T-47D breast is 18.8%; in the experiment with BT-549 breast, 37.2%; in the experiment on MDA-MB-435 melanoma, 21%; in the experiment on SW-620 colon it was 25.2%; in the experiment on MCF7 breast, 12%; with HCT-116 colon it was 13.3%. In addition, the growth was 95.3% with HCC-2998 colon and 88.6% with KM12 colon.
As to `C=C1C(=O)O[C@H]2[C@H]1CC/C(COC(=O)NCc1ccc(Cn3c(=O)sn(-c4ccc(C#N)cc4)c3=O)cc1)=C\CC[C@@]1(C)O[C@@H]21`, the growth was 28.1% in the experiment with T-47D breast; 60.4% in the experiment with BT-549 breast; 59.6% in the experiment on MDA-MB-435 melanoma; 24.1% in the experiment on SW-620 colon; 27.5% in the experiment on MCF7 breast; 25.4% in the experiment with HCT-116 colon. In addition, the growth in the experiment on HCC-2998 colon is 104%; in the experiment on KM12 colon, 101%.
Take `Nc1nc(N)c2c(n1)NC(c1cccc(Nc3ccnc4cc(C(F)(F)F)ccc34)c1)CC(c1ccc(Br)cc1)=N2` (stereo not given): the growth in the experiment on T-47D breast was 68.9%; in the experiment on BT-549 breast, 114%; with MDA-MB-435 melanoma, -25.8% (active); in the experiment with SW-620 colon, 31.1%; in the experiment with MCF7 breast it was 17.3%; with HCT-116 colon it was 16.2%. The growth in the experiment on HCC-2998 colon was 55.1%; with KM12 colon, 28.3%.
Take `CN(C)CCCC1(c2ccc(F)cc2)OCc2cc(-c3ccc4cc[nH]c4c3)ccc21` (stereo not given): the growth in the experiment with T-47D breast was 75.8%; in the experiment with BT-549 breast, 87.7%; in the experiment on MDA-MB-435 melanoma it was 14.7%; in the experiment on SW-620 colon, 17.2%; in the experiment with MCF7 breast, -4.23% (active); in the experiment on HCT-116 colon, -12.2% (active). Also, the figures for the growth with HCC-2998 colon and with KM12 colon were -61.6% (active) and 0.464% (active), respectively.
Consider `Cc1ccc2nc(NC(=O)CSc3nc(-c4ccccc4)c(C#N)c4nnnn34)sc2c1`, for which the growth was 100% with T-47D breast; 106% in the experiment with BT-549 breast; 105% with MDA-MB-435 melanoma; 104% in the experiment on SW-620 colon; 95.7% in the experiment on MCF7 breast; 99.1% in the experiment on HCT-116 colon. Besides, the growth is 103% in the experiment on HCC-2998 colon and 102% in the experiment on KM12 colon.
In the case of `Cc1ccc(-c2csc(NC(=O)c3ccccc3CN3C(=O)c4ccccc4C3=O)n2)cc1`, the growth in the experiment with T-47D breast is 97.1%; with BT-549 breast it was 91.4%; in the experiment with MDA-MB-435 melanoma, 95.3%; in the experiment on SW-620 colon, 100%; with MCF7 breast it was 94.3%; in the experiment with HCT-116 colon it was 95.4%. In addition, the growth in the experiment on HCC-2998 colon is 98%; with KM12 colon, 100%.
`CC(=O)O[C@H]1C[C@@H]2C(C)(C)C(=O)CC[C@@]2(C)c2ccc(C(C)C)cc21`: the growth was 102% with T-47D breast; 101% with BT-549 breast; 100% with MDA-MB-435 melanoma; 104% in the experiment on SW-620 colon; 107% in the experiment on MCF7 breast; 105% with HCT-116 colon. Further, the growth in the experiment with HCC-2998 colon is 107%; with KM12 colon, 97.7%.
As for `O=c1c2c3c(sc2n2c(-c4cc(-c5ccccc5)no4)nnc2n1Cc1ccccc1)CCCC3`, the growth in the experiment with T-47D breast was 53.3%; in the experiment on BT-549 breast it was 91.9%; in the experiment on MDA-MB-435 melanoma, 106%; in the experiment with SW-620 colon it was 106%; in the experiment with MCF7 breast, 97.1%; with HCT-116 colon, 81.6%. Besides, the results for the growth with HCC-2998 colon and in the experiment with KM12 colon were 101% and 95.5%, respectively.
Turning to `C=CCn1c(SCC(=O)Nc2ccc(/C(C)=N/O)cc2)nnc1-c1cc(-c2ccc(S(N)(=O)=O)cc2)nc2ccccc12`, the growth is 27.4% with T-47D breast; 58.8% with BT-549 breast; 67.3% with MDA-MB-435 melanoma; 84.2% in the experiment with SW-620 colon; 43.3% with MCF7 breast; 77.7% in the experiment on HCT-116 colon. In addition, the growth in the experiment with HCC-2998 colon is 101%; in the experiment on KM12 colon, 86.5%.
